Compound activity deposited in PubChem by National Center for Advancing Translational Sciences (NCATS).
BAZ2B block: blocks human BAZ2B; 360,000 compounds, 4.4% hits; Q9UIF8; AID 504333; AlphaScreen BAZ2B-H3K14Ac peptide displacement; Potency, µM (titrated, usually from 114 µM), usual class: inhibitors; note: nearly all actives have a fitted effect of over 60% in size
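Complex of BAZ2B and biotin-H3K14Ac (50 nM apiece) forms over 30 min at RT, then faces library compounds up to 110 uM for another 30 min; AlphaScreen beads added, 20 min dark incubation, luminescence read.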
JMJD2A Tudor: inhibitors of human JMJD2A Tudor domain. O75164. AlphaScreen JMJD2A-Tudor / H3K4me3 peptide binding. Potency, µM (doses to about 114 µM), hits mostly inhibitors. 390,000 compounds, 4.4% hits. AID 504339; note: nearly all actives have a fitted effect of over 50% in size
PI5P4Ka inh: PI5P4K alpha (human) kinase inhibition | PI5P4Kalpha enzyme, ADP-Glo luminescence, 60 min; hits give low values | max response, % | 330,000 compounds, 1.2% hits | AID 652105; active = max response of -50% or lower; inconclusive = between -30% and -50%; inactive = -30% or higher; note: value at the top dose of about 77 µM
Target sequence (P48426 whole entry, looked up): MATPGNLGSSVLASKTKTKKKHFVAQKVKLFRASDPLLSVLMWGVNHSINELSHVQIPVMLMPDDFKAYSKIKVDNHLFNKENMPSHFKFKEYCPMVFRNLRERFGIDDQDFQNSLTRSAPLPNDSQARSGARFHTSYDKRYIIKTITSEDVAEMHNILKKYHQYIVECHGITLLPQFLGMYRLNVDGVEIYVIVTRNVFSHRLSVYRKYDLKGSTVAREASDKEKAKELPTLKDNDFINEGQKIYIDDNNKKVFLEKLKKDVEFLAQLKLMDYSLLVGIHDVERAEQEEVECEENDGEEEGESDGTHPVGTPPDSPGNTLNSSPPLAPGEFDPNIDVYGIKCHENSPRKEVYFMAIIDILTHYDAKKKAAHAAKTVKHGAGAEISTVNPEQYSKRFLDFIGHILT
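Human PI5P4Kalpha with substrate in 0.038 M HEPES pH 7.4, 0.28 mM EGTA, 0.1% CHAPS, 5% DMSO; reaction started with 5 microM ATP (final), 60 min at room temperature. ADP formed read by ADP-Glo luminescence.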
L3MBTL1 inh: L3MBTL1 (human) inhibition | Q9Y468 | AlphaScreen L3MBTL1–H3K9me1 peptide binding | Potency, µM (top dose mostly 57.1 µM), hits mostly inhibitors | 230,000 compounds, 0.66% hits | AID 485360; note: nearly all actives have a fitted effect of over 60% in size
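Read-out is AlphaScreen signal from streptavidin donor and nickel chelate acceptor beads (10 ug/mL final each) bridging L3MBTL1 (50 nM) and biotinylated K9-monomethylated H3(1-15) peptide (75 nM), after 30 min compound exposure at room temperature.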
G9a inh: blocks human histone lysine methyltransferase G9a | G9a H3K9 monomethylation, AlphaScreen, 2 h | 350,000 compounds, 8.8% hits | AID 504332 | Potency, µM (top dose mostly 102 µM), actives largely listed as inhibitors; note: nearly all actives have a fitted effect of over 75% in size
Target sequence (Q96KQ7 913-1193 limits assumed): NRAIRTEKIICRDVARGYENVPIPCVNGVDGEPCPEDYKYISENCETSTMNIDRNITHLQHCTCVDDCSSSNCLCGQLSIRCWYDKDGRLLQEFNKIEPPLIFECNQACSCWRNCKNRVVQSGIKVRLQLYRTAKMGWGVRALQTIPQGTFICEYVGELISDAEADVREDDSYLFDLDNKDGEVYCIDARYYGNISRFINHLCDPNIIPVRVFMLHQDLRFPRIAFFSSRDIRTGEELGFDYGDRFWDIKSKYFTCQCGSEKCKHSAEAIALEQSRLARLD
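Signal arises when biotinylated H3K9 peptide, once monomethylated, bridges streptavidin donor and antibody-captured acceptor beads. Enzyme at 20 nM was preincubated 15 min with test compounds; peptide 500 nM and SAM 20 uM then reacted for 2 h.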
HP1b chromo inh: HP1-beta chromodomain-methylated histone interaction inhibition; P83916; AlphaScreen HP1-beta / biotin-H3K9me3 peptide binding; Potency, µM (series often up to 114 µM), usual class: inhibitors; 390,000 compounds, 0.56% hits; AID 540317; note: nearly all actives have a fitted effect of over 70% in size
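AlphaScreen: HP1-beta (50 nM) preformed 30 min with biotin-H3(1-18)K9me3 peptide (50 nM) in PBS pH 7.4, 0.01% Tween-20. Compound added for 30 min at RT, then streptavidin donor/nickel chelate acceptor beads (10 ug/mL) for 30 min.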
Hits are given with their value; i = inactive; ? = inconclusive; nt = no result given; ! = not confirmed by another sample; [ ] = another dose, or the depositor's remark. Shown are actives, neighbours in structure and some others; about 11% of the full set was active somewhere. Unless noted, calls come from the whole dose curve; as a rule, active = well fitted inhibition curve with a large enough effect; inconclusive = small, poorly fitted or top-dose-only effect; inactive = no such curve, though single readings can be large or run the other way.

SMILES | BAZ2B block | JMJD2A Tudor | PI5P4Ka inh | L3MBTL1 inh | G9a inh | HP1b chromo inh
COc1ccc(CCN2CC(C(=O)NCCc3ccc(C)cc3)CC2=O)cc1OC (stereo not drawn) | 56.2µM! | i | i | nt | i | i
Cc1cccc(C)c1NC(=O)N1CCC(C(N)=O)(N2CCCCC2)CC1 | i | i | nt | nt | i | i
Cc1n[nH]c(=O)c2c(NC(=O)CSc3nc4ccccc4c(=O)n3-c3ccc(OC(F)F)cc3)oc(C)c12 | i | i | i | i | i[0.501 µM] | i
COC(=O)c1c(C)[nH]c(C)c1-c1ccccc1Cl | ? | ? | i | i | i[2.33 µM] | i
Cc1oc(-c2cccc(Cl)c2)nc1CS(=O)(=O)CC(=O)NC(C)CCc1ccccc1 (stereo not drawn) | i | i | nt | nt | i | i
CSc1cnn(Cc2ccccc2)c(=O)c1SCc1ccccc1 | i | i | ? | i | 8.9µM | i
COc1ccc(-n2cc(C(=O)OCc3ccc(F)c(F)c3)c3ccccc3c2=O)cc1 | i | i | nt | nt | i | i
COc1ccc(C2C=C3CN(C(=O)OC(C)(C)C)S(=O)(=O)C3CC2OC(=O)c2cccc(C)c2)cc1 (stereo not drawn) | nt | i | nt | nt | nt | i
Cc1ccc(CNC(=O)C2CCN(c3nn4cc(-c5ccc(F)cc5)nc4s3)CC2)cc1 | i | i | nt | nt | i | i
C/C(=N\N(c1ccccc1)c1ccccc1)c1ccc(O)cc1 | 50µM | 40µM | i | nt | 79µM | ?
CCOc1ccc2nc(NS(C)(=O)=O)sc2c1 | i | i | i | i[11.4 µM] | 7.1µM | i
Cc1ccc(NC(=O)C2CCCN(S(=O)(=O)c3ccc(C)cc3)C2)cc1 (stereo not drawn) | i | i | nt | nt | i | i
O=C(O)/C=C\C(=O)Nc1ccccc1N1CCN(c2ccccc2)CC1 | ? | i | i | nt | 44.7µM | i
S=c1[nH]nc(COc2ccccc2)n1/N=C/c1ccccc1Cl | i | 56.2µM | i | nt | 2.24µM | i
Cc1cccc(OCCCN2CCCCCC2)c1 | 79.4µM | 7.94µM | nt | i[11.4 µM] | 6.31µM | ?
COc1ccccc1NC(=O)C1=C(C)Nc2ncnn2C1c1ccc[nH]1 (stereo not drawn) | ? | 56.2µM | nt | nt | i | i
O=C1c2ccccc2C(=O)N1Nc1ccccc1 | i | i | i | i | i[0.0925 µM] | i
Cc1cccc(CN2CCN(C(c3ccccc3)c3ccc(Cl)cc3)CC2)c1 (stereo not drawn) | 50µM | 79µM | ? | i | ? | i
Cc1ccc(-n2c(CNc3cccc(Cl)c3)n[nH]c2=S)cc1 | i | i | i | i | 4.5µM | i
O=C1c2ccccc2C(=O)N1CCc1c[nH]c2ccc(O)cc12 | i | i | i | i | ? | i
Cc1cc(OC(C)C(=O)Nc2c(C(=O)c3ccc(F)cc3)oc3ccccc23)ccc1Cl (stereo not drawn) | i | i | nt | nt | i | i
O=S(=O)(Nc1nc2c(s1)CCCC2)c1ccc(F)cc1 | i | i | nt | nt | 10µM | i
CCOC(=O)CN1C(=O)c2cccnc2Oc2ccccc21 | i | i | nt | nt | i | i
N=c1c2c(ncn1CCCO)Oc1ccc3ccccc3c1C2c1ccccc1 (stereo not drawn) | i | i | i | i | i | i
Cc1cccc(CN(C)CCc2ccccn2)c1 | ? | 3.2µM | nt | i | ? | ?
SMILES | BAZ2B block | JMJD2A Tudor | PI5P4Ka inh | L3MBTL1 inh | G9a inh | HP1b chromo inh
CC1=NN(c2ccccc2)C(=O)/C1=C\C=C\c1ccccc1 | 4µM | 10µM | i | i | 2.2µM | 10µM
Cc1ccc(CN(Cc2ccco2)C(=O)COc2ccc(Cl)cc2)o1 | i | i | nt | nt | i | i
O=C(CCC(=O)OCc1ccc(Br)cc1)Nc1ccccc1 | i | 50.1µM | i | i | i | i
COc1cccc(NC(=O)CSc2cc(C)[nH]c(=O)n2)c1 | i | i | nt | nt | i | i
Cc1ccc(NC(=O)Nc2nnc(N(C)Cc3ccccc3)s2)cc1 | i | i | nt | nt | i | i
CCOC(=O)c1c(Nc2ccc(C)cc2)nnc(-c2ccccc2)c1-c1ccccc1 | ? | ? | nt | nt | 2.2µM | i
Cc1ccc2onc(CC(=O)N3CCN(c4ccc(F)cc4)CC3)c2c1 | i | ? | nt | nt | i | i
COc1ccc(CCNC(=O)c2cnc3ccc(C)cn3c2=O)cc1OC | i | i | nt | nt | i | i
COc1ccc(OCC(=O)NC(=O)c2ccccc2OC)c([N+](=O)[O-])c1 | i | i | i | i | 50.1µM | i
CC(C)Cn1c(-c2ccc(F)cc2)n[nH]c1=S | i | 7.9µM | i | i | ? | ?
Cn1c(=O)c2cn(Cc3ccc(Cl)cc3)cc2n(C)c1=O | i | i | nt | i[11.4 µM] | 16µM | i
CC1(c2ccc(Cl)cc2)CC(C)(C)N(C(=O)c2cccc(F)c2)c2ccccc21 (stereo not drawn) | i | i | nt | nt | i | i
Cc1ccc(C(=O)CSC2=NC(N)=C(C#N)C3(CCCCC3)C2C(N)=O)cc1 (stereo not drawn) | i | ? | i | i | 40µM | ?
O=C(CN1C(=O)CCC1=O)NNc1ccc2ccccc2c1 | i | i | i | i | 8.91µM | i
O=C(O)CCN1Cc2ccccc2C1=O | ? | ? | i | i | 50.1µM | i
O=C(Nc1nnc(C2=COCCO2)o1)c1cccc([N+](=O)[O-])c1 | 79.4µM | i | i | nt | i | i
O=C(O)CNC(=O)CC1S/C(=N/N=C2/NC(=O)CS2)NC1=O (stereo not drawn) | 20µM | 22.4µM | ? | nt | 28.2µM | i
Clc1cccc(OCCCCN2CCCCC2)c1 | 56.2µM | 22.4µM | i | i | ? | ?
Cc1cc(C(=O)NNc2ccc(C)c(C)c2)no1 | i | i | i | i | 2.5µM | i
O=C(CCCN1C(=O)/C(=C\c2ccco2)SC1=S)Nc1ccc2ccccc2c1 | ? | i | i | i | 25µM | i
Cc1nn(Cc2ccc(C(=O)N3CCCC3)o2)c(C)c1[N+](=O)[O-] | i | i | i | nt | nt | i
CCCCCCNC(=O)CC(NS(=O)(=O)c1ccc(NC(C)=O)cc1)C(C)C (stereo not drawn) | i | i | nt | i | 40µM | i
CCCc1nc2sc3c(N4CCC(C)CC4)ncnc3c2c2c1CCCC2 | i | i | nt | nt | i | i
COc1ccc(-c2ccc(OC)c(C3C4C=CCCC4(C)C(=O)N3Cc3ccccc3)c2)cc1OC (stereo not drawn) | nt | ? | nt | nt | nt | i
COc1ccc(C2C(C#N)=C(N)SC(N)=C2C#N)cc1OC | i | 56µM | -60 | i[11.4 µM] | ? | i
SMILES | BAZ2B block | JMJD2A Tudor | PI5P4Ka inh | L3MBTL1 inh | G9a inh | HP1b chromo inh
CCOc1cccc(C2c3c(oc4ccccc4c3=O)C(=O)N2c2nc(C)c(C(=O)OC)s2)c1 (stereo not drawn) | ? | i | nt | nt | i | i
COc1cc2c(cc1OC)/C(=C/C(=O)c1ccccc1)NCC2 | ? | ? | i | nt | ? | i
O=C1CCC[C@@H]2[C@@H](Cc3ccccc3)[C@H](N3CCN(c4ccccc4)CC3)C[C@@H]3CCN1[C@@H]32 | nt | 45µM | i | nt | nt | i
CC(=O)c1sc(NC(=O)c2ccc(Br)o2)nc1C | ? | i | i | nt | i | i
COc1ccccc1CNC(=O)CCC1N=C2c3ccccc3N=C(SCC(=O)NCCc3ccc(OC)c(OC)c3)N2C1=O (stereo not drawn) | i | i | nt | nt | i | i
COc1cc(-c2nc3n(n2)C(c2ccc(F)cc2)C(C(N)=O)=C(C)N3)cc(OC)c1OC (stereo not drawn) | i | i | nt | nt | i | i
